Measured values as given in PubChem BioAssay (NCATS).
Inconclusive results are not listed. Where a call stands in place of a potency, no number is given. The source made the active and inactive calls. The call rests on the fitted dose curve; in most records, active means well fitted curve in the direction sought with a large enough effect; inconclusive means small, poorly fitted or top-dose-only effect, or another doubt; inactive means no such curve, though single readings can be large; an effect the other way counts as inactive or inconclusive.

Assay: S16 Schwann cell viability assay (CellTiter-Glo assay) (AID 624031);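 further: native untransfected S16 rat Schwann cells; cellular ATP luminescence as a viability measure; nearly all actives have a fitted effect of over 70% in size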
Settings: S16 rat Schwann cells viability, 24 h; series mostly up to 57.5 µM
Outline: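 Following overnight culture in 10% FBS DMEM, parental S16 rat Schwann cells are dosed for 24 h at 37 °C. Viability is read as CellTiter-Glo luminescence and expressed as % activity relative to DMSO (0%) and no-cell wells.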

Structure (SMILES)	Potency
Nc1nc(-c2ccccc2)c(Br)c(=O)[nH]1	inactive
COc1cc(C(=O)NCc2ccc(OCCN(C)C)cc2)cc(OC)c1OC	inactive
CN1CCC(OC(c2ccccc2)c2ccccc2)CC1	inactive
C[C@@H](O)[C@H]1C(=O)N2C(C(=O)O)=C(S[C@@H]3CN[C@H](CNS(N)(=O)=O)C3)[C@H](C)[C@H]12	inactive
COc1ccc(C(=O)c2ccccc2O)c(O)c1	inactive
CCCCN=C(N)N=C(N)N	inactive
CCCCc1cc2ccccc2c(OCCN(C)C)n1	inactive
NC(=O)C1(N2CCCCC2)CCN(CCCC(=O)c2ccc(F)cc2)CC1	inactive
CCC(CC)(CC(=O)Nc1cccc(/C=C/c2nc(C3CCC3)cs2)c1)C(=O)O	inactive
O=C(O)P(=O)(O)O	inactive
CCOc1ccccc1OCCN[C@H](C)Cc1ccc(OC)c(S(N)(=O)=O)c1	inactive
NS(=O)(=O)Cc1noc2ccccc12	inactive
C/C=C/C=N/NC(=O)c1ccncc1	inactive
Cc1ccccc1OCC(O)CO (stereo not given)	inactive
O=C(c1ccc(F)cc1)C1CCN(CCn2c(=S)[nH]c3ccccc3c2=O)CC1	inactive
CCCCNc1ccc(C(=O)OCCOCCOCCOCCOCCOCCOCCOCCOCCOC)cc1	inactive
NS(=O)(=O)c1cc(C(=O)O)cc(N2CCCC2)c1Oc1ccccc1	inactive
C#C[C@]1(O)CC[C@H]2[C@@H]3CCc4cc(OC)ccc4[C@H]3CC[C@@]21C	inactive

Structure (SMILES)	Potency
COc1ccc(/C=N/NC(=O)c2ccncc2)cc1OC	inactive
Oc1ccc(Cl)cc1Cc1cc(Cl)ccc1O	inactive
COc1cc(N)c(Cl)cc1C(=O)NC1CCN(Cc2ccccc2)CC1	inactive
CCNC(=O)NCc1cccc(Cl)c1	inactive
CC(C)Nc1cccnc1N1CCN(C(=O)c2cc3cc(NS(C)(=O)=O)ccc3[nH]2)CC1	inactive
COc1ccc(-c2cc(C(F)F)nn2-c2ccc(S(N)(=O)=O)cc2)cc1F	inactive
CC(=O)Nc1ncc([N+](=O)[O-])s1	inactive
OC(C#CCN1CCCC1)(c1ccccc1)c1ccccc1	inactive
C#C[C@]1(O)CC[C@H]2[C@@H]3CCC4=CC(=O)CC[C@@H]4[C@H]3CC[C@@]21CC	inactive
O=C1C(CCS(=O)c2ccccc2)C(=O)N(c2ccccc2)N1c1ccccc1 (stereo not given)	inactive
COc1ccc(CCN(C)CCCN2CCc3cc(OC)c(OC)cc3CC2=O)cc1OC	inactive
CC(=O)OC[C@H]1O[C@@H](n2ncc(=O)[nH]c2=O)[C@H](OC(C)=O)[C@@H]1OC(C)=O	inactive
Nc1nc(N)c(-c2ccccc2)s1	inactive
CC(=O)NO	inactive
Nc1ccc(S(=O)(=O)Nc2cnc3ccccc3n2)cc1	inactive
O=C(O)C(Cc1cc(I)c(O)c(I)c1)c1ccccc1 (stereo not given)	inactive
Nc1ccc(S(=O)(=O)NCc2ccccc2)cc1	inactive

Assay: S16 Schwann cell PMP22 intronic element firefly luciferase assay (AID 624032); further: nearly all actives have a fitted effect of over 30% in size; further: potency means the concentration at half of the fitted maximal effect
Settings: S16 rat Schwann cells, PMP22 element FLuc, 24 h; series mostly up to 57.5 µM
Outline: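 Rat S16 Schwann cells stably carrying firefly luciferase driven by a PMP22 intronic element, in 10% FBS, treated 24 h at 37 C. ONE-Glo luminescence normalized to PTC124 control and DMSO (0%); curves classed by r2, magnitude and activity.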

Structure (SMILES)	Potency
Nc1nc(-c2ccccc2)c(Br)c(=O)[nH]1	inactive
COc1cc(C(=O)NCc2ccc(OCCN(C)C)cc2)cc(OC)c1OC	inactive
CN1CCC(OC(c2ccccc2)c2ccccc2)CC1	inactive
C[C@@H](O)[C@H]1C(=O)N2C(C(=O)O)=C(S[C@@H]3CN[C@H](CNS(N)(=O)=O)C3)[C@H](C)[C@H]12	inactive
COc1ccc(C(=O)c2ccccc2O)c(O)c1	inactive
CCCCN=C(N)N=C(N)N	inactive
CCCCc1cc2ccccc2c(OCCN(C)C)n1	inactive
NC(=O)C1(N2CCCCC2)CCN(CCCC(=O)c2ccc(F)cc2)CC1	inactive
CCC(CC)(CC(=O)Nc1cccc(/C=C/c2nc(C3CCC3)cs2)c1)C(=O)O	inactive
O=C(O)P(=O)(O)O	inactive
CCOc1ccccc1OCCN[C@H](C)Cc1ccc(OC)c(S(N)(=O)=O)c1	inactive
NS(=O)(=O)Cc1noc2ccccc12	inactive
C/C=C/C=N/NC(=O)c1ccncc1	inactive
Cc1ccccc1OCC(O)CO (stereo not given)	inactive
O=C(c1ccc(F)cc1)C1CCN(CCn2c(=S)[nH]c3ccccc3c2=O)CC1	inactive
CCCCNc1ccc(C(=O)OCCOCCOCCOCCOCCOCCOCCOCCOCCOC)cc1	inactive
NS(=O)(=O)c1cc(C(=O)O)cc(N2CCCC2)c1Oc1ccccc1	inactive
C#C[C@]1(O)CC[C@H]2[C@@H]3CCc4cc(OC)ccc4[C@H]3CC[C@@]21C	inactive

Structure (SMILES)	Potency
COc1ccc(/C=N/NC(=O)c2ccncc2)cc1OC	inactive
Oc1ccc(Cl)cc1Cc1cc(Cl)ccc1O	inactive
COc1cc(N)c(Cl)cc1C(=O)NC1CCN(Cc2ccccc2)CC1	inactive
CCNC(=O)NCc1cccc(Cl)c1	inactive
CC(C)Nc1cccnc1N1CCN(C(=O)c2cc3cc(NS(C)(=O)=O)ccc3[nH]2)CC1	14.4 µM (active)
COc1ccc(-c2cc(C(F)F)nn2-c2ccc(S(N)(=O)=O)cc2)cc1F	inactive
CC(=O)Nc1ncc([N+](=O)[O-])s1	inactive
OC(C#CCN1CCCC1)(c1ccccc1)c1ccccc1	inactive
C#C[C@]1(O)CC[C@H]2[C@@H]3CCC4=CC(=O)CC[C@@H]4[C@H]3CC[C@@]21CC	20.3 µM (active)
O=C1C(CCS(=O)c2ccccc2)C(=O)N(c2ccccc2)N1c1ccccc1 (stereo not given)	inactive
COc1ccc(CCN(C)CCCN2CCc3cc(OC)c(OC)cc3CC2=O)cc1OC	inactive
CC(=O)OC[C@H]1O[C@@H](n2ncc(=O)[nH]c2=O)[C@H](OC(C)=O)[C@@H]1OC(C)=O	inactive
Nc1nc(N)c(-c2ccccc2)s1	inactive
CC(=O)NO	inactive
Nc1ccc(S(=O)(=O)Nc2cnc3ccccc3n2)cc1	inactive
O=C(O)C(Cc1cc(I)c(O)c(I)c1)c1ccccc1 (stereo not given)	inactive
Nc1ccc(S(=O)(=O)NCc2ccccc2)cc1	inactive
